# Values joined by “and” are separate entries in the source; they are usually repeats but may differ in a detail not shown here. Equal values may be shown once. Some structures have more than one record in an assay (separate samples or runs), and their calls can disagree. Active and inactive are the calls of the source. The calls were made as follows: active = hit-call score of the fitted dose curve at least 0.9, where 1 is the maximum; inactive = score below 0.9.
# Read-out: Plasminogen activator inhibitor-1 (PAI1), SERPINE1 (gene 5054)
# Assay: BSK_BE3C_PAI1: BioMAP Diversity Plus: BE3C Assay for Plasminogen activator inhibitor-1 (PAI1) Biomarker Activity (AID 2283037)
# Settings: primary human bronchial epithelial cells; actives raise or lower the signal
# Experimental: BSK_BE3C is a cell-based, multiplexed-readout assay that uses bronchial epithelial cell, a human lung primary cell, with measurements taken at 24 hours after chemical dosing in a 96-well plate.BSK_BE3C_PAI1 is an assay component measured in the BSK_BE3C assay. It measures PAI-1 antibody related to regulation of gene expression using ELISA technology.Data from the assay component BSK_BE3C_PAI1 was analyzed into 1 assay endpoint. This assay endpoint, BSK_BE3C_PAI1, was analyzed with bidirectional fitting relative to DMSO as the negative control and baseline of activity. Using a type of binding reporter, gain or loss-of-signal activity can be used to understand changes in the signaling as they relate to the gene SERPINE1. Furthermore, this assay endpoint can be referred to as a primary readout, because this assay has produced multiple assay endpoints where this one serves a signaling function. To generalize the intended target to other relatable targets, this assay endpoint is annotated to the cytokine intended target family, where the subfamily is plasmogen activator inhibitor.
# The levels of cell surface (or secreted, indicated by the prefix "s") biomarker endpoints were measured by ELISA. Overt cytotoxicity to cells in confluent adherent cultures (all systems other than the BT system) was assessed by measuring total protein levels using sulforhodamine B (SRB) staining in parallel cultures at the time of biomarker measurements, indicated as SRB endpoints. For proliferation assays for adherent cell types, individual cell types are cultured at sub-confluence and relative cell numbers quantified by SRB staining at time points optimized for each system (48 h: 3C and CASM3C systems; 72 h: BT and HDF3CGF systems; 96 h: SAg system). SRB was performed by staining cells with 0.1% SRB after fixation with 10% TCA and reading wells at 560 nm.Viability and proliferation of PBMC (T cells) was quantified by Alamar Blue reduction for the SAg and BT systems. For PBMC viability (referred to as PBMC Cytotoxicity within the assay endpoint names), cells were plated (75,000/well in a 96-well plate) and then chemical samples added for 1 h before addition of activators, SEB and TSST-1 (20 ng/mL final concentration each). Cells were incubated for 90 h. Then, Alamar Blue (20 uL/well) (Invitrogen, Cat DAL1100) was added for 6 h, and the plates were read with a fluorescence microplate reader at 546/580 nm (excitation/emission). For PBMC proliferation, cells were plated and activated as above but incubated for only 16 h prior to addition of Alamar Blue. Plates were read after 6 h.
Structure (SMILES),outcome,AC50
OCC(F)(F)C(F)(F)C(F)(F)CO,inactive,–
O=C1c2c(O)ccc(Nc3ccc(CCO)cc3)c2C(=O)c2c([N+](=O)[O-])ccc(O)c21,inactive,–
O=C(O)C(F)(F)C(F)(F)C(F)(F)OC(F)(F)F,inactive,–
O=C(O)C(F)(F)C(F)(F)C(F)(F)C(=O)O,inactive,–
OCC(F)(F)C(F)(F)C(F)(F)C(F)(F)C(F)(F)C(F)(F)C(F)(F)C(F)(F)CO,–,37.4 µM (active) and 30 µM (active)
CC(C)(C)c1cc(CCC(=O)NCCCCCCNC(=O)CCc2cc(C(C)(C)C)c(O)c(C(C)(C)C)c2)cc(C(C)(C)C)c1O,inactive,–
FC(F)(F)C(F)(F)C(F)(F)C(F)(F)C(F)(F)C(F)(F)C(F)(F)CCI,inactive,–
CC1=CC2C3C=CC(C3)C2C1C (stereo not given),inactive,–
OC(O)C(F)(F)C(F)(F)F,inactive,–
O=C=Nc1cccc2c(N=C=O)cccc12,inactive,–
Cc1cc(C)c(O)c(C(C)(C)C)c1,–,27.9 µM (active)
COC(F)(C(F)F)C(F)(F)F (stereo not given),inactive,–
O=S(=O)(OCC(F)(F)F)C(F)(F)C(F)(F)C(F)(F)C(F)(F)F,inactive,–
Nc1cc([N+](=O)[O-])cc(Cl)c1O,inactive,–
O=S(=O)(O)CCC(F)(F)C(F)(F)C(F)(F)C(F)(F)F,inactive,–
CCN(CC)c1ccc2c(c1)Oc1cc(N(CC)CC)ccc1C21OC(=O)c2ccccc21,inactive,–
O=C(c1ccccc1)c1ccc(O)cc1O,inactive,–
NS(=O)(=O)C(F)(F)C(F)(F)C(F)(F)C(F)(F)C(F)(F)C(F)(F)F,inactive,7.32 µM (active)
C=C(C)C(=O)OCC(F)(F)C(F)(F)C(F)(F)C(F)F,inactive,–

Structure (SMILES),outcome,AC50
NCC(F)(F)C(F)(F)C(F)(F)C(F)(F)C(F)(F)C(F)(F)F,inactive,–
OCCCCC(F)(F)C(F)(F)C(F)(F)C(F)(F)F,inactive,–
Cc1cnccn1,inactive,–
OCC(O)CC(F)(F)C(F)(F)C(F)(F)C(F)(F)F (stereo not given),inactive,–
O=C(O)CCC(F)(F)C(F)(F)C(F)(F)F,inactive,–
O=C(Cl)C(F)(F)C(F)(F)C(F)(F)C(F)(F)C(F)(F)C(F)(F)C(F)(F)F,inactive,–
CC(C)CCCC(C)CCO (stereo not given),inactive,–
C=CC(=O)OCC(F)(F)C(F)(F)C(F)(F)C(F)(F)C(F)(F)C(F)(F)C(F)(F)C(F)F,inactive,–
CN(C(=O)C(F)(F)C(F)(F)C(F)(F)F)[Si](C)(C)C,inactive,–
O=C(F)C1(F)C(F)(F)C(F)(F)C(F)(F)C(F)(F)C1(F)F,inactive,–
NC(=O)C(F)(F)C(F)(F)C(F)(F)F,inactive,–
NCC(F)(F)C(F)(F)C(F)(F)C(F)(F)C(F)(F)C(F)(F)C(F)(F)C(F)(F)F,inactive,–
FC(F)(F)C(F)(F)C(F)(F)CC1CO1 (stereo not given),inactive,–
NC(=O)C(F)(F)C(F)(F)C(F)(F)C(F)(F)C(F)(F)C(F)(F)C(F)(F)F,inactive,–
O=S(=O)(O)CCC(F)(F)C(F)(F)C(F)(F)C(F)(F)C(F)(F)C(F)(F)C(F)(F)C(F)(F)F,inactive,8.09 µM (active)
NC(O)(C(F)(F)F)C(F)(F)F,inactive,–
CNS(=O)(=O)C(F)(F)C(F)(F)C(F)(F)C(F)(F)C(F)(F)C(F)(F)C(F)(F)C(F)(F)F,–,2.67 µM (active) and 1.97 µM (active)
O=C(O)C(F)(F)OC(F)(F)C(F)(F)OC(F)(F)C(F)(F)OC(F)(F)F,inactive,–
C=CC(=O)OCCC(F)(F)C(F)(F)C(F)(F)C(F)(F)F,inactive,–

# Source: PubChem BioAssay (EPA / NIEHS)
